Test results published in paper PMC4336329 (PLoS ONE, 2015).
The whole screen tested about 310,000 compounds, of which about 14,000 (4.5%) showed an effect of 50% or more. The effect is printed as a negative number. Shown is part of a subset that was picked to be rich in strong results.

Target: human ether-à-go-go-related gene (hERG) potassium channel (human, UniProt Q12809)
Assay: primary screen, population patch clamp on CHO cells stably expressing hERG; higher = less effect of the substance
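Further: peak tail current of the secondary pulse compared with the same well before compound.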

human ether-à-go-go-related gene (hERG) potassium channel, sequence (Q12809 whole entry, looked up): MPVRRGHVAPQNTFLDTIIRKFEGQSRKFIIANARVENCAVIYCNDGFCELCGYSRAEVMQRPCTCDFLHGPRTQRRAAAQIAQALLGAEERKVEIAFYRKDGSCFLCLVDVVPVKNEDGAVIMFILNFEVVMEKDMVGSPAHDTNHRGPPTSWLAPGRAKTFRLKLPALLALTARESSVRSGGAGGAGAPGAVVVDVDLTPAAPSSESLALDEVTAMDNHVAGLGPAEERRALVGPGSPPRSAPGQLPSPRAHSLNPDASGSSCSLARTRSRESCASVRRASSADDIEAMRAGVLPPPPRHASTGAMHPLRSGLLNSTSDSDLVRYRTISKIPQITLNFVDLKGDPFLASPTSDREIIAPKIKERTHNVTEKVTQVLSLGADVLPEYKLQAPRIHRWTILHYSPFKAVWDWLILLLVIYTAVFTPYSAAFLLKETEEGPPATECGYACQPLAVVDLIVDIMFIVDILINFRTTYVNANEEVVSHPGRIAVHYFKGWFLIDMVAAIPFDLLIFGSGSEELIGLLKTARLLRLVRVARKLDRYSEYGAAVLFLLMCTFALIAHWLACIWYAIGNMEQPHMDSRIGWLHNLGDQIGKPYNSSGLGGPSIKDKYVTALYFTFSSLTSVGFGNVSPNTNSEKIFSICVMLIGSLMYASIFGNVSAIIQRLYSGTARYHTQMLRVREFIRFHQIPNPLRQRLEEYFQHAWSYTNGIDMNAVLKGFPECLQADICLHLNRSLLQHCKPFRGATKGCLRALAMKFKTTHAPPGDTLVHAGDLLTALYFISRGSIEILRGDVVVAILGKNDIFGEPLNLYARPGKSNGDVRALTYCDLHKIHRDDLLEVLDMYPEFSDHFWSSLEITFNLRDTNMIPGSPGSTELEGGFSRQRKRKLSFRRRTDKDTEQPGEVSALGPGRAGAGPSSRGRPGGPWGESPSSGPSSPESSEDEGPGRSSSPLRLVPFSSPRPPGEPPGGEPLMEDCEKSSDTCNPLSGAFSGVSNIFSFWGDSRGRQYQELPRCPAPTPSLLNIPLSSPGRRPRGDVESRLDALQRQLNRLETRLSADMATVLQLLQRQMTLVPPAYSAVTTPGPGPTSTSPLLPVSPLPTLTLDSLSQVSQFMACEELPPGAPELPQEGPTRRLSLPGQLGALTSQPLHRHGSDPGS

| SMILES | hERG current change (%, negative = inhibition) at 10uM [%] |
| --- | --- |
| COc1ccc(C(=O)OCC(=O)N(C)C2CCS(=O)(=O)C2)cc1S(=O)(=O)N(C)Cc1ccccc1 (centres unmarked) | -15.7 |
| COc1cc(/C=N/NC(=O)c2nnn(-c3nonc3N)c2C(C)C)ccc1OCc1ccc(F)cc1 | 31.1 |
| Cc1cc(C(=O)COC(=O)c2ccc([N+](=O)[O-])o2)c(C)n1CC1CCCO1 (centres unmarked) | -42.5 |
| CC1(C)CC(=O)C(C=Nc2cccnc2/N=C/C2=C(O)CC(C)(C)CC2=O)=C(O)C1 | 14 |
| Cc1ccc(Cl)cc1NC(=O)CN1CCOCC1 | -0.857 |
| COc1ccc(C(=O)c2ccc([N+](=O)[O-])cc2Cl)cc1 | -16.2 |
| N#Cc1ccc(S(=O)(=O)NC2CCN(Cc3ccccc3)CC2)cc1 | -31.8 |
| CC(C(=O)O)n1cc(Cl)cn1 (centres unmarked) | 8.82 |
| CN(Cc1ccccc1)CC(O)COc1ccc(CNCc2cc3ccccc3s2)cc1 (centres unmarked) | -25.7 |
| CC(C)CC(NC(=O)CCCNC(=O)CCC(=O)OC1O[C@H]2OC3(C)CC[C@H]4[C@H](C)CCC(C1C)C24OO3)C(=O)O (some centres unmarked) | 1.34 |
| COc1ccc(/C=N/NC(=O)c2ccc3nc[nH]c3c2)cc1OC | 20.7 |
| COc1ccccc1OCC(=O)NCCc1nc2ccccc2[nH]1 | 2.13 |
| Cc1ccc(NC(=O)CSc2nnc3ccc(-c4cccnc4)nn23)cc1 | -49.3 |
| COc1ccc(OCC(=O)N2CCN(S(=O)(=O)c3ccc(Cl)s3)CC2)cc1 | -0.573 |
| O=C(CNC(=S)N(CCCN1CCOCC1)Cc1cccs1)NCCCN1CCOCC1 | 15.1 |
| Cl.N=c1n(CCN2CCOCC2)c2ccccc2n1CC(O)COc1ccccc1 (centres unmarked) | -39.3 |
| Cc1ccc(NC(=O)NCc2ccccn2)cc1 | 37.7 |
| COc1ccc(NC(NC(=O)c2cccnc2)C(Cl)(Cl)Cl)cc1 (centres unmarked) | 29.3 |
| CC(C)OCCCn1c(=N)c(C(N)=S)cc2c(=O)n3ccccc3nc21 | -81.5 |
| Cc1ccccc1OCC(O)Cn1c(NCc2ccco2)nc2c1c(=O)n(C)c(=O)n2C (centres unmarked) | -52.1 |
| Cc1csc(NC(=O)CSc2nnc(-c3ccncc3)n2C)n1 | -17.5 |

| SMILES | hERG current change (%, negative = inhibition) at 10uM [%] |
| --- | --- |
| O=C(COC(=O)c1ccccc1Oc1ccccc1)NCc1ccco1 | -19.1 |
| C=CCN(c1nc(C)cc(OC)n1)S(=O)(=O)c1ccccc1 | -2.09 |
| CCc1cccc(CC)c1NC(=O)/C(C#N)=C/c1ccccc1C(F)(F)F | 21.4 |
| CC[n+]1ccccc1/C=C1\Sc2ccc(C)cc2N1C.[I-] | -62.5 |
| Cc1cc(C)cc(-c2nnc(SCC(=O)NCc3cccs3)o2)c1 | 4.21 |
| CCOC(=O)C1CCN(C(=O)C(C)Sc2ccc(Cl)cc2)CC1 (centres unmarked) | -27.9 |
| Cc1nc2c(cc1C(=O)N/N=C/c1ccc([N+](=O)[O-])cc1)c(=O)n(C)c(=O)n2C | -12 |
| Cc1noc(C)c1COc1ccc(C(=O)OCC(=O)N2CC(=O)Nc3ccccc32)cc1 | 4.54 |
| CCOC(=O)c1c(C)n(Cc2ccccc2)c2ccc(O)cc12 | 4.43 |
| CCOc1ccc(CNCCc2ccc3c(c2)OCO3)cc1 | -77.2 |
| O=C(Nc1ccc(O)c(-c2nc3ccccc3s2)c1)c1cccs1 | -9.79 |
| Cc1ccc(-n2cc3ccc([N+](=O)[O-])cc3n2)cc1 | 5.28 |
| CCN(CC(=O)NCc1ccc(F)cc1)Cc1nc2ccccc2c(=O)[nH]1 | -56.5 |
| O=C1Nc2ccccc2C1(O)c1ccccc1O (centres unmarked) | 34.6 |
| CNC(=S)N/N=C/c1cn(CCOc2cccc(OC)c2)c2ccccc12 | 3.42 |
| O=c1[nH]c2ccccc2cc1CN(CC1CCCO1)S(=O)(=O)c1ccccc1 (centres unmarked) | -10.3 |
| CCn1c(SCC(=O)Nc2nc(C)c(C)s2)nnc1-c1ccco1 | -68.8 |
| Cc1ccc2sc(N3CCN(CCNC(=O)c4ccco4)CC3)nc2c1C.Cl | -58.2 |
| Cl.O=C(COc1ccccc1Cc1ccccc1)NCCCN1CCOCC1 | -32.1 |
| CCN(CC)CCn1c2ccccc2c2cnc(N=CN(C)C)c(C#N)c21 | -31.8 |
| CCCNc1c(NS(=O)(=O)c2ccc(OC)c(OC)c2)c(=O)oc2ccccc12 | -74.1 |

| SMILES | hERG current change (%, negative = inhibition) at 10uM [%] |
| --- | --- |
| COc1ccc(N(CC(=O)N2CCc3ccccc32)S(=O)(=O)c2c(C)n[nH]c2C)cc1 | -18.6 |
| ClCCCc1cn(C[C@H]2CC[C@@H]([C@@H]3CC[C@H](Cn4cc(CCCCl)nn4)O3)O2)nn1 | -33.6 |
| O=C(Cc1cccc(C(F)(F)F)c1)OCC(=O)N1CCN(S(=O)(=O)c2ccc(Cl)cc2)CC1 | -6.07 |
| Cc1cc(C)c(C(=O)OCC(=O)NC(=O)c2ccccc2)c(C)c1 | 11.9 |
| Cl.Clc1c(OCCCn2ccnc2)ccc2ccccc12 | -31.9 |
| Cc1cc2c(NC(=O)Nc3ccc(F)cc3)cccc2nn1 | 8.16 |
| CCOc1ccccc1NC(=O)CSc1nnc(-c2ccccc2Cl)n1Cc1ccco1 | -32 |
| CN(CC(O)COCc1cccs1)C1CCCCC1 (centres unmarked) | -12.1 |
| CCN(CC)CCn1c2c(c(SCC(=O)Nc3nc(C)cs3)nc1=O)CCC2 | -48.7 |
| CCOc1ccc(Cc2nn[nH]n2)cc1 | 9.6 |
| CN(C(=O)c1cccc(Cl)c1)C1CCCN(Cc2ccccc2F)C1 (centres unmarked) | 0.373 |
| O=C(NCCN1CCOCC1)c1ccc(CS(=O)(=O)c2c(Cl)cccc2Cl)o1 | 0.302 |
| Cc1ccc(C(=O)OCC(=O)Nc2cc(S(C)(=O)=O)ccc2Cl)cc1S(=O)(=O)N1CCCCC1 | -26.9 |
| CSc1ccccc1NC(=O)CN(C)C(=O)C1CCN(C(=O)Nc2ccccc2)CC1 | -11.4 |
| O=C(COC(=O)CNC(=O)c1cccs1)Nc1ccc(C(F)(F)F)cc1[N+](=O)[O-] | -44 |
| CCN(c1ccccc1)S(=O)(=O)c1ccc(C(=O)N(CCCN(C)C)c2nc3cc4c(cc3s2)OCO4)cc1.Cl | -57.4 |
| O=C(N/N=C/c1ccncc1)c1cccc([N+](=O)[O-])c1 | -5.83 |
| CCCCOc1cc(C(=O)NCCN(CC)CC)c2ccccc2n1 | -65.9 |
| COc1ccc(Br)c(C(=O)NNC(=O)c2ccc(NS(=O)(=O)c3cccs3)cc2)c1 | 12.6 |
| COc1cc(C(=O)N2CCN(S(=O)(=O)c3ccc(C)cc3)CC2)ccc1OCc1c(C)noc1C | -21 |
| Cc1ccc(CNc2nc3ccccc3n3cnnc23)cc1 | -6.53 |

| SMILES | hERG current change (%, negative = inhibition) at 10uM [%] |
| --- | --- |
| CCOc1ccc(NC(=O)Nc2cc(C(=O)O)ccc2N2CC3CC(C2)c2cccc(=O)n2C3)cc1 (centres unmarked) | 12.4 |
| CCOC(=O)C1(Cc2cccc(OC)c2)CCN(CC2CC=CCC2)CC1 (centres unmarked) | -71.7 |
| O=C1CCN(CCc2ccccc2)CCN1CCOc1ccccc1 | -72.8 |
| S=C(NC1CCCCC1)NC1CC2CCC(C1)N2Cc1ccccc1 (centres unmarked) | -33.4 |
| CSc1ccc(C#N)cc1NC(=O)c1ccccc1 | -36.5 |
| CC(Oc1ccc(Cl)cc1Cl)C(=O)Nc1ncccn1 (centres unmarked) | -2.67 |
| N#Cc1ccc(C(=O)N2CCN(S(=O)(=O)c3ccc(Cl)s3)CC2)cc1 | -49.9 |
| COc1cccc(NC(=O)C23CCC(C)(C(=O)O2)C3(C)C)c1 (centres unmarked) | -5.46 |
| CN(CC1CCCN(CCc2ccc(F)cc2)C1)C(=O)CCC(N)=O (centres unmarked) | -23.9 |
| Cc1ccc2nc(CCc3nc4ccc(C)cc4o3)oc2c1 | 4.09 |
| COc1ccc2c(c1)C(c1ccc([N+](=O)[O-])cc1)=NNC(c1ccco1)=N2 | -60 |
| CCN1CCN(C(=O)Cc2c(C)n(C(=O)c3ccc(Cl)cc3)c3ccc(OC)cc23)CC1.Cl | -38.6 |
| O=C(CN1CCCCC1)N=Nc1c(O)[nH]c2ccccc12 | 4.68 |
| Cc1cccc(OC(=O)Cn2c(C(F)(F)F)nc3ccccc32)c1 | 17.6 |
| O=C(C1=C(O)C(=O)N(CCCn2ccnc2)C1c1ccc(F)cc1)c1ccco1 (centres unmarked) | 15.8 |
| O=C(N/N=C1\CCS(=O)(=O)c2ccc(F)cc21)c1ccc([N+](=O)[O-])cc1 | -19.6 |
| O=C(c1ccco1)N1CCN(Cc2cn[nH]c2-c2cccc3ccccc23)CC1 | -29.1 |
| COc1ccc(NC(C)=O)cc1NC(C)C(=O)Nc1cc(C(F)(F)F)ccc1N1CCOCC1 (centres unmarked) | -60.1 |
| COc1ccc(CN(C)CC(O)COC(c2ccc(OC)cc2)c2ccc(OC)cc2)cc1 (centres unmarked) | -77.2 |
| Cc1ccc(NC(=O)C(C)Sc2nnc(-c3cccnc3)n2-c2ccccc2)cc1 (centres unmarked) | -81.4 |
